Rows were chosen to be rich in hits. Some 7.3% of all compounds tested hit in one or more screens of this group.
HCV inh – blocks hepatitis C virus; Huh7.5.1 HCVcc-Cre infection, luciferase reporter, 44 h; Potency, µM (titrated, usually from 41.8 µM), inactives show at the top dose activity change, negative = inhibition, usual class: inhibitors; actives 3.4% (n = 340,000); AID 651820; note: potency is the fitted concentration of half-maximal effect
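Cells seeded at 1,000/well and cultured 4 h, then compounds added followed by HCVcc-Cre virus (~0.5 moi). After 44 h further culture, luciferase substrate was added, plates held 15 min at room temperature, and luminescence read for 15 sec.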
HCMV inh – inhibitors of human cytomegalovirus; HFF cells, HCMV-luciferase reporter, 72 h; active compounds read low; activity change, negative = inhibition, % at 57.5 µM; actives 4.5% (n = 410,000); in the data active = activity change below about -60%; inconclusive = no clear call, values can overlap the other calls; inactive = above about -39%
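Cell-based, HFFs, 1000 cells/well, 16 h 37C; cpds in DMSO + HCMV-luc, MOI 1 PFU/cell; 72 h 37C; OneGlo luminescence after 5 min RT; norm. to buffer vs Salinomycin 10uM.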
AmpC inh no detg – inhibitors of E. coli AmpC beta-lactamase without detergent; P00811; AmpC nitrocefin hydrolysis, absorbance 480 nm, 0.0001% Triton; Potency, µM (series often up to 57.1 µM), for inactives: at the highest dose activity change, negative = inhibition, actives largely listed as inhibitors; actives 0.52% (n = 330,000);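 note: potency is the fitted concentration of half-maximal effect; plate controls were no compound for no effect and no enzyme for full effect; nearly all actives have a fitted effect of over 20% in size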
Target sequence (P00811 whole entry, looked up): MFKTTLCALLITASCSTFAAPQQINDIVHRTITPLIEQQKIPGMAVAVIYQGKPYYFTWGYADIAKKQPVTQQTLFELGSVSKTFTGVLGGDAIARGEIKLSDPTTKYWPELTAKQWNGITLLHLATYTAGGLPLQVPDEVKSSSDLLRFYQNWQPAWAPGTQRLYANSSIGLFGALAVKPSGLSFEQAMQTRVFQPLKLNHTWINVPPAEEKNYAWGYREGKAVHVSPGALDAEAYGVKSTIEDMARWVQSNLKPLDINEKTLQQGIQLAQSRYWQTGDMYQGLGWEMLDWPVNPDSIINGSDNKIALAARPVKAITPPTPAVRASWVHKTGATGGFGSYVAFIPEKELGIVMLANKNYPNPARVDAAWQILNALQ
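AmpC (5.3 nM in the dispensed reagent) in 20 mM phosphate pH 7.0 with 0.01% (detergent screen) or 0.0001% Triton X-100 was preincubated with compounds for 15 min at room temperature. Nitrocefin was then added from an 800 uM solution, and hydrolysis was followed at 480 nm.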
FMDV inh – antivirals against foot and mouth disease virus; FMDV antiviral cell-based qHTS; actives 1.2% (n = 410,000); Potency, µM (top dose mostly 57.9 µM), for inactives: at the highest dose activity change, negative = inhibition, usual class: inhibitors; calls by dose curve; tested in HEK293T cells; note: read-out not given here; potency is the fitted concentration of half-maximal effect; nearly all actives have a fitted effect of over 45% in size
AmpC inh detg – inhibitors of E. coli AmpC beta-lactamase with detergent; actives 0.041% (n = 370,000); P00811; AmpC hydrolysis of nitrocefin, absorbance 480 nm, 0.01% Triton; Potency, µM (doses to about 114 µM), without a hit: at the highest dose activity change, negative = inhibition, hits mostly inhibitors;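 note: potency is the fitted concentration of half-maximal effect; 0% = no-compound wells and -100% = no-enzyme wells; nearly all actives have a fitted effect of over 25% in size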
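AmpC (5.3 nM in the dispensed reagent) in 20 mM phosphate pH 7.0 with 0.01% (detergent screen) or 0.0001% Triton X-100 was preincubated with compounds for 15 min at room temperature. Nitrocefin was then added from an 800 uM solution, and hydrolysis was followed at 480 nm.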
Starred values were filed as active, the others as inactive; ? = inconclusive; . = no result shown; + = active, no number; ! = not confirmed by another sample. Unless noted, calls come from the whole dose curve; as a rule, active = well fitted curve in the direction sought with a large enough effect; inconclusive = small, poorly fitted or top-dose-only effect, or another doubt; inactive = no such curve, though single readings can be large; an effect the other way counts as inactive or inconclusive. Unless noted, % is set by controls: 0 for no effect and ±100 for the full control effect.

SMILES	HCV inh	HCMV inh	AmpC inh no detg	FMDV inh	AmpC inh detg
C=CC(=O)N1c2ccccc2Sc2ccc(NC(=O)OCC)cc21	?	-4	.	13µM*	.
CCc1nc2ccc(C(=O)NCCNC(C)=O)cn2c1N(CCC(C)C)CCN(C)C	.	40	.	-8%	.
Cc1cccc(N2C(=O)NC(=O)/C(=C\c3cnc(-c4ccccc4)nc3)C2=O)c1	11µM*	-10	-31%	-12%	?
Cc1ccccc1-c1nc(NCc2cccnc2)c2ccccc2n1	.	.	.	-13%	.
COc1cccc(N2CCN(c3nc(C)c(C)c(=O)[nH]3)CC2)c1	15%	3	-1%	-7%	6%
O=C(NCC1CCCO1)c1cc2nc(-c3ccco3)cc(C(F)(F)Cl)n2n1 (centres undefined)	20%	4	-20%	-16%	?
COc1cc([C@@H]2C[C@H]3CN(c4ccccc4)C(=O)[C@]34CCCN24)cc(OC)c1OC	-27%	?	45%	-10%	-5%
COc1ncc2nc(-c3ccc(F)cc3)c(=O)n(CCC#N)c2n1	.	.	.	-8%	.
CC(C)(C)S(=O)N1C[C@H]2CC(=O)C=C2[C@@H]1CCO (some centres undefined)	.	-6	.	.	.
CCc1ccc(NC(=O)c2ccc(F)c(S(=O)(=O)N3CCC4(CC3)OCCO4)c2)cc1	.	-90*	.	-26%	7%
CC(=O)NC(c1ccco1)c1ccc2cccnc2c1O (centres undefined)	7.9µM*	.	-23%	2%	?
COc1cc(C(=O)NNC(=O)c2cc(-c3ccccc3)n[nH]2)cc(OC)c1C	?	-11	-26%	3%	-1%
CCCN1CNC(=S)N(Cc2ccccc2)C1	23%	-5	-14%	-10%	-10%
COc1cc(Cl)cc(CN2CCC(CCC(=O)NC3CC3)CC2)c1OC	?	12	-28%	-24%	?
COc1cc(OC)cc(-c2c(-c3cccs3)c3cc(-c4cnc(OC)nc4)ccc3n2C)c1	?	-78*	-26%	?	1%
COC(=O)c1c(NC(=O)c2c(OC)cccc2OC)sc2c1C(C(=O)OC)CC2 (centres undefined)	?	-65*	97%	-9%	-11%
O=C(c1ccncc1)c1ccc(N2CCN(C3CC(=O)N(Cc4cccs4)C3=O)CC2)cc1 (centres undefined)	?	0	131%	25µM*	-2%
CCOCCCNC(=O)c1ccc(N(C)S(=O)(=O)c2ccc(OC)cc2)cc1	-4%	-103*	45%	1%	2%
C[C@@H]1COC(=O)[C@H](NC(=O)OCC2c3ccccc3-c3ccccc32)C/C=C\C[C@@H](CC(=O)N[C@H](CO)Cc2ccccc2)C(=O)N1	?	-23	300%	-3%	.
CCC(=O)N1CCC1(C)C(=O)Nc1ccc(OC(F)F)cc1 (centres undefined)	.	-63*	.	-10%	.
O=S(=O)(NC1CCCC1)c1ccc(S(=O)(=O)N2CCc3ccccc32)cc1	?	-99*	-25%	?	-6%
O=C(/C=C/c1ccc(O)cc1)c1ccccc1O	.	.	.	-32%	.
COc1ccc2cc(CNCc3ccccc3Cl)c(N3CCCC(CO)C3)nc2c1 (centres undefined)	.	.	.	26%	.
COc1ccc(NC(=O)C(Cc2ccccc2)NS(=O)(=O)c2ccc(Br)s2)cc1OC (centres undefined)	.	-12	.	16%	17%
CC(=O)c1cccc(NC(=O)NC2CCCc3ccccc32)c1 (centres undefined)	?	-70*	-15%	12%	9%
SMILES	HCV inh	HCMV inh	AmpC inh no detg	FMDV inh	AmpC inh detg
S=C1NCN(CCc2ccccc2)CN1Cc1ccccc1	-24%	-62*	2%	-17%	7%
C/C=C(\C)C(=O)OC1[C@H](OC(C)=O)C2(CO)C(CC1(C)C)C1=CCC3C4(C)CCC(O[C@@H]5O[C@H](C(=O)O)[C@@H](O[C@@H]6O[C@H](CO)[C@@H](O)[C@H](O)[C@H]6O)[C@H](O)[C@H]5O[C@H]5O[C@H](CO)[C@@H](O)[C@H](O)[C@H]5O)[C@](C)(CO)C4CCC3(C)[C@]1(C)C[C@H]2O (some centres undefined)	3.2µM*	.	.	28µM*	.
COc1ccc(OC)c2sc(N(CCN(C)C)C(=O)/C=C/c3cccs3)nc12	?	-85*	156%	-20%	-1%
CCOc1ccc(Br)cc1S(=O)(=O)N1CCC(C(N)=O)CC1	26%	-64*	-11%	45%	-5%
C=COC(=O)CSc1nc(-c2cccs2)ccc1C#N	3%	40	-43%	10%	?
Cn1c(-c2cccc(Br)c2)n[nH]c1=O	-1%	-72*	-13%	-7%	2%
COc1cc(O)cc2c1C(=O)OC(C)CCCC(=O)CCC/C=C\2 (centres undefined)	0%	-20	-22%	-26%	7%
Oc1cc(NCCc2cccnc2)cc2cccnc12	.	-74*	-11%	?	-2%
Cc1ccc(C)c(N2CCN(C(=O)Nc3ccc4c(c3)N(C)C(=O)CS4)CC2)c1	10µM*	-16	-48%	16µM*	3%
CN(CC1COCCO1)C(=O)c1cnn(-c2nccc(-c3ccccc3C(F)(F)F)n2)c1C1CC1 (centres undefined)	.	.	.	21%	.
O=C(NCc1ccccc1)c1cc(C2COCCN2C(=O)c2ccccc2)on1 (centres undefined)	.	-5	.	-9%	.
Cc1cc2nc(CN(Cc3ccccc3)Cc3nc4cc(C)c(C)cc4[nH]3)[nH]c2cc1C	.	-12	.	.	.
CCOC(=O)c1cccc(NC(=O)CCc2c(C)nc3c4cccnc4nn3c2C)c1	.	-6	.	?	13%
COc1ccc(N2C(=O)/C(=C/c3ccc([N+](=O)[O-])cc3)N=C2C)c(OC)c1	?	-40	20%	?	?
Cn1c(CN2CCCCC2)nc2cc(NC(=O)c3ccc(Cl)cc3)ccc21	4µM*	-67*	-9%	18µM*!	5%
Cc1ccc(Sc2ccc(CN3CCCC3)cc2[N+](=O)[O-])cc1	?	-27	14%	-25%	0%
CCN(CC)S(=O)(=O)c1ccc(C(C)NC(=O)C2CCCN2C(=O)c2cccs2)cc1 (centres undefined)	-26%	-4	-13%	-6%	6%
CC(=O)c1cn(Cc2ccccc2F)c2ccccc12	?	-79*	2%	?	-15%
Cc1cccc(N(CC(=O)NC(C)(C)C)C(=O)CCC(=O)Nc2ccccn2)c1	-20%	18	10%	-4%	-3%
NNc1ccc(Cc2ccc(Cl)cc2Cl)nn1	?	-70*	-23%	-3%	0%
C/C(=N\Nc1ccc(F)cc1F)c1ccc(Br)s1	?	-70*	-58%	6%	-1%
CN=C(c1ccco1)n1c(=S)nc(-c2ccco2)n(C)c1=S	11µM*	73	-27%	7%	-7%
CCOC(=O)c1sc(NC(=O)C(C)Oc2ccc(OC)cc2)c(C(=O)OCC)c1C (centres undefined)	.	-31	.	-28%	14%
COc1cccc(NC(=O)Nc2nnc(CC(=O)Nc3ccccc3)s2)c1	7%	-14	11µM*	-14%	-6%
CC(=O)N1CCN(c2ccc(N)cc2)CC1	.	-74*	85%	-12%	9%
O=C(Nc1cccc(-c2nc3ccccc3[nH]2)c1)c1cccc(NC(=O)c2ccco2)c1	3.5µM*	-102*	3.2µM*	32µM*	?

From PubChem
